Source: the supplement of paper PMC6555819

How the values were obtained:
Test in all cases: PBM binding z-score (relative to random genomic background probes); higher = stronger binding; sequences stand for … in GC…GCGATTGACAGCGTAGAATGAAGG
[1] = tested on: PPARg:RXRa DBDmut IVT, anti-RXR (DBD mutation: RXRa K156A/R161A, NR concentration 270 nM, RXRa partner concentration 90 nM)
Outline: (§1)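 Scanned fluorescence from custom Agilent 4×180K protein-binding microarrays was regression-normalized. Binding z-scores use random background probes as reference. Ligand-free nuclear receptor dimers were incubated on the arrays for 1 h and detected with antibodies against each partner (one per run).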

[2] = tested on: PPARg:RXRa IVT, anti-PPARg (NR concentration 270 nM, RXRa partner concentration 90 nM)
Outline: as §1

[3] = tested on: PPARg DBDmut:RXRa IVT, anti-PPARg (DBD mutation: PPARg1 K132A/R137A, NR concentration 270 nM, RXRa partner concentration 90 nM)
Outline: as §1

[4] = tested on: PPARg DBDmut IVT, anti-PPARg (DBD mutation: PPARg1 K132A/R137A, NR concentration 270 nM)
Outline: as §1

[5] = tested on: PPARg homodimer (NR concentration 180 nM)
Outline: as §1

[6] = tested on: PXR:RXRa (NR concentration 270 nM, RXRa partner concentration 90 nM)
Outline: as §1

[7] = tested on: PXR homodimer (NR concentration 270 nM)
Outline: as §1

[8] = tested on: RARa:RXR (NR concentration 270 nM, RXRa partner concentration 90 nM)
Outline: as §1

[9] = tested on: RARa homodimer (NR concentration 270 nM)
Outline: as §1

[10] = tested on: RARb:RXRa (NR concentration 270 nM, RXRa partner concentration 90 nM)
Outline: as §1

[11] = tested on: RARb homodimer (NR concentration 270 nM)
Outline: as §1

[12] = tested on: RARg:RXRa (NR concentration 270 nM, RXRa partner concentration 90 nM)
Outline: as §1

[13] = tested on: RARg homodimer (NR concentration 270 nM)
Outline: as §1

[14] = tested on: RXRa DBDmut IVT, anti-RXR (DBD mutation: RXRa K156A/R161A, NR concentration 90 nM)
Outline: as §1

[15] = tested on: RXRa homodimer (NR concentration 180 nM)
Outline: as §1

[16] = tested on: THRa:RXRa (NR concentration 90 nM, RXRa partner concentration 90 nM)
Outline: as §1

[17] = tested on: THRa homodimer (NR concentration 90 nM)
Outline: as §1

[18] = tested on: VDR:RXRa (NR concentration 270 nM, RXRa partner concentration 90 nM)
Outline: as §1

[19] = tested on: VDR homodimer (NR concentration 270 nM)
Outline: as §1

Sequence | PBM binding z-score [1] | PBM binding z-score [2] | PBM binding z-score [3] | PBM binding z-score [4] | PBM binding z-score [5] | PBM binding z-score [6] | PBM binding z-score [7] | PBM binding z-score [8] | PBM binding z-score [9] | PBM binding z-score [10] | PBM binding z-score [11] | PBM binding z-score [12] | PBM binding z-score [13] | PBM binding z-score [14] | PBM binding z-score [15] | PBM binding z-score [16] | PBM binding z-score [17] | PBM binding z-score [18] | PBM binding z-score [19]
TCTCGGCGGACACGAAAGGTCAGAGCTCGACATC | 1.12 | 0.541 | -0.347 | -0.845 | 1.83 | 3.15 | -0.247 | 3.71 | 0.345 | 3.56 | 4.12 | 4.12 | 4.06 | 0.462 | 3.66 | 2.55 | 0.2 | 2.19 | 0.543
CCTATTAGTTGACCACAAGGGCAACCGAAGCTCG | 0.687 | 0.913 | 0.619 | 0.658 | 1.46 | 0.841 | 1 | 0.762 | 1.46 | 1.49 | 1.95 | 1.15 | 1.01 | 0.553 | 0.829 | 1.23 | 0.878 | 0.807 | 1.01
CCGACTGGGGCAAAGGTTAGCATACTCAGTACGA | 4.94 | 4.9 | -0.151 | -1.37 | 1.58 | 1.47 | -0.542 | 2.78 | -0.0647 | 1.99 | 1.56 | 2.76 | 1.55 | 0.057 | 2.79 | 0.962 | -0.171 | 0.691 | -0.381
AATACAGGGTCATCGTAGGCAAGAGTACGCACAG | 2.91 | 4.3 | 1.57 | 1.49 | 4.01 | 4.55 | 0.721 | 5.8 | 1.82 | 4.46 | 3.24 | 5.6 | 5.07 | 3.51 | 6.7 | 4.16 | 1.5 | 5.23 | 3.96
CCGAGTAGGTTATGGGGCATTCGGGCAACGGTGA | 2.83 | 3.88 | -0.19 | -0.259 | 0.492 | 0.00674 | -0.383 | 0.377 | -0.149 | 1.1 | 1.46 | 0.533 | 0.653 | -0.483 | 0.797 | 0.415 | 0.172 | -0.16 | -0.175
TCGAGTAGGTTAGGGGTATTCAGAATGGCGTCGA | 2.5 | 2.26 | 0.429 | 0.6 | 0.948 | 0.383 | 0.362 | 0.00419 | 0.176 | 0.589 | 0.614 | 0.141 | -0.12 | 0.297 | 0.649 | 0.317 | 0.194 | 0.154 | 0.305
GCGACTGGGGCAACGCAGGTTACCATAAGGTTGG | 4.39 | 4.13 | -0.305 | -0.763 | -0.0289 | 0.606 | -0.69 | 0.702 | -1.06 | 1.19 | 1.32 | 0.851 | 0.785 | -0.722 | 0.638 | 2.88 | 0.105 | -0.0248 | -0.176
TGAATGAGATTATAAGATCAGGGAACGTTGCAAA | -1.28 | -0.236 | 0.555 | 0.576 | -1.31 | -0.518 | -0.193 | -0.548 | 0.0948 | -1.13 | -1.01 | -0.048 | 0.172 | -1.08 | -0.35 | -0.424 | -1.28 | – | -0.262
CGTCCAAGGTAAGCAGGTCAGTGAAAGCGACGTG | 1.7 | 1.91 | -0.624 | -0.894 | 0.421 | 0.192 | -0.446 | 0.529 | -0.36 | 1.89 | 2.25 | 1.08 | 1.44 | -0.436 | 0.485 | 1.7 | 0.269 | 0.00518 | -0.407
ACAGACAGGTGAGTGAAGGAAACTCAGCTGGACG | 0.214 | 0.274 | -0.163 | -1.04 | -0.703 | -0.793 | -0.677 | -0.777 | -0.124 | -0.0129 | -0.566 | -0.0497 | 0.189 | -0.324 | 0.249 | -0.366 | -0.967 | -0.816 | -0.21
CAGCCTAGGTCAGGGCCAGTATTGGAGGAACGTT | 1.37 | 1.29 | -1.49 | -1.57 | 0.568 | 0.0346 | -0.593 | 1.02 | -0.698 | 3.35 | 2.67 | 2.91 | 3.91 | -0.14 | 1.62 | 2 | 0.259 | -0.0862 | -0.444
CCAGACAGGTGAAAGGTAACTCGGTCTGGTACGC | 2.3 | 2.9 | -0.38 | -1.24 | 0.981 | 0.75 | -0.111 | 1.77 | 0.392 | 1.2 | 0.705 | 1.23 | 0.639 | -0.242 | 2.27 | 0.879 | 0.0486 | 0.865 | -0.126
TGAATGAGGTTATAAGATCAGGGACCGTTGCAAA | 1.22 | 1.99 | 0.832 | -0.0564 | 0.812 | 0.874 | 0.0306 | 1.43 | -0.64 | 1.33 | 0.518 | 1.43 | 0.648 | 0.574 | 1.83 | 1.75 | 0.103 | 1.25 | 0.401
ACTAGTTTGTCAGCTGAGGTCACACACAATTCGG | 1.11 | 2.31 | 0.92 | 1.54 | 2.72 | 4.87 | 2.34 | 4.4 | 1.24 | 3.28 | 3.94 | 3.85 | 3.7 | 1.98 | 4.13 | 4.42 | 5.24 | 4.34 | 3.53
